According to PubChem BioAssay (EPA / NIEHS):
Results filed as inconclusive are left out. Calls of active or inactive are those of the source. How the source made its calls: active means hit-call score of the fitted dose curve at least 0.9, where 1 is the maximum; inconclusive means response in the unintended direction; inactive means score below 0.9.

Biological target: human Retinoic Acid Receptor beta (RARb), RARB (gene 5915) (UniProt P10826)
Assay: ATG_RARb_TRANS: Attagene TRANS-FACTORIAL HepG2 Assay for human Retinoic Acid Receptor beta (AID 2283004)
Method: ATG_TRANS is a cell-based, multiplexed-readout assay that uses HepG2, a human liver cell line, with measurements taken at 24 hours after chemical dosing in a 24-well plate.ATG_RARb_TRANS is one of 30 assay component(s) measured or calculated from the ATG_TRANS assay. It is designed to make measurements of mRNA induction, a form of inducible reporter, as detected with fluorescence intensity signals by Reverse transcription polymerase chain reaction (RT-PCR) and Capillary electrophoresis technology.Data from the assay component ATG_RARb_TRANS was analyzed into 1 assay endpoint. This assay endpoint, ATG_RARb_TRANS, was analyzed in the positive analysis fitting direction relative to DMSO as the negative control and baseline of activity. Using a type of inducible reporter, measures of mRNA for gain-of-signal activity can be used to understand the reporter gene at the transcription factor-level as they relate to the gene RARB. Furthermore, this assay endpoint can be referred to as a primary readout, because this assay has produced multiple assay endpoints where this one serves a reporter gene function. To generalize the intended target to other relatable targets, this assay endpoint is annotated to the nuclear receptor intended target family, where the subfamily is non-steroidal.
Human liver HepG2 cells are transiently transfected with multiple reporter transcription units (MRTUs) in 6-well plates using FuGene 6 reagent (Roche; 3 ml FuGene/1 mg DNA). The MRTU constructs are regulated by a cis-regulating element (promoter). […] A major difference between the CIS and TRANS system is that in CIS activities of endogenous TFs are measured, whereas the TRANS assay evaluates changes in activities of exogenous, chimeric NR-Gal4 proteins. […] At the end of 24 hour incubation, total RNA was isolated using TriZol reagent (Invitrogen). The isolated RNA is then reverse-transcribed using oligo(dT) primer and Mo-MLV reverse transcriptase (Invitrogen) with DNAse I (Ambion) treatment for 30 min. The one-tenth of the produced cDNA was amplified by PCR using Taq DNA polymerase (Invitrogen) and two reporter sequence-specific primers. The PCR products were fluorescently labeled by primer extension with 6-arboxyfluorescein (6-FAM) 5'-labeled reporter sequence-specific primer (2 min at 95 C, 20 s at 68 C and 10 min at 72 C) and these products were digested with 5U of HpaI (New England Biolabs) for 2h at 37 C. The fragments were purified using Qiaquick PCR columns (Qiagen), analyzed on an ABI 3130xL genetic analyzer (Applied Biosystems) with peak positions identified by using a set of X-rhodamine (ROX)-labeled MapMarker1000 molecular weight standards (BioVentures). The raw capillary electrophoresis data was processed using Attagraph software (Attagene).

Sequence of human Retinoic Acid Receptor beta (RARb), RARB (gene 5915) (P10826 whole entry, looked up): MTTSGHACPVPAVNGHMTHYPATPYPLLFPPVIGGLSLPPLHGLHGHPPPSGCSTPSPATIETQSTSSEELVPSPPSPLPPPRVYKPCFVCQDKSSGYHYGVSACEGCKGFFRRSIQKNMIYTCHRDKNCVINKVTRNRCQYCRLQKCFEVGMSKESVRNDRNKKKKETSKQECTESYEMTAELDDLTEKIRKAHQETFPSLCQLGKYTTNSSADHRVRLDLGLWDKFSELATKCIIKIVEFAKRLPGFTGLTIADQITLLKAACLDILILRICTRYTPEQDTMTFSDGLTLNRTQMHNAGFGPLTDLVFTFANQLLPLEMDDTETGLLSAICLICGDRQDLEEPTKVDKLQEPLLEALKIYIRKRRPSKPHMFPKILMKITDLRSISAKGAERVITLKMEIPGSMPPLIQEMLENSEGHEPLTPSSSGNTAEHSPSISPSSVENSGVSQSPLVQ

Q: With OC[C@@H](O)[C@H]1O[C@@H]2O[C@H](C(Cl)(Cl)Cl)O[C@@H]2[C@H]1O as the molecule, how does the outcome read?
A: inactive

Q: For CC(C)[N+](=O)[O-], which outcome is on record?
A: inactive

Q: With CC(C)CP(=S)(S)CC(C)C as the molecule, how does the outcome read?
A: inactive

Q: How did the outcome turn out when CC(C)(C1CCC(O)CC1)C1CCC(O)CC1 (stereo not given) was run?
A: inactive

Q: Cl[C@H]1OCCO[C@@H]1Cl was tested. Which outcome did it give?
A: inactive

Q: With CCOc1ccc(N)cc1 as the molecule, how does the outcome read?
A: inactive

Q: For O=C(CBr)c1ccc(O)cc1, which outcome is on record?
A: inactive

Q: With Oc1cccc(-c2ccccc2)c1 as the molecule, how does the outcome read?
A: inactive

Q: With O=C(O)c1cc(I)cc(I)c1I as the molecule, how does the outcome read?
A: inactive

Q: COc1nn(C(=O)NS(=O)(=O)c2ccccc2OC(F)(F)F)c(=O)n1C was tested. Which outcome did it give?
A: inactive

Q: With COc1ccc([N+](=O)[O-])cc1O as the molecule, how does the outcome read?
A: inactive

Q: Cc1ccc2nc3sc(=O)sc3nc2c1 was tested. Which outcome did it give?
A: inactive

Q: COC(F)(C(F)(F)C(F)(F)F)C(F)(C(F)(F)F)C(F)(F)F (stereo not given) was tested. Which outcome did it give?
A: inactive

Q: How did the outcome turn out when CC(C)=CC1C(C(=O)OCc2cccc(Oc3ccccc3)c2)C1(C)C (stereo not given) was run?
A: inactive

Q: With C=CCOC(N)=O as the molecule, how does the outcome read?
A: inactive

Q: How did the outcome turn out when O=[N+]([O-])c1c2ccccc2cc2ccccc12 was run?
A: inactive

Q: How did the outcome turn out when Oc1c(Br)cc(Br)cc1Br was run?
A: inactive

Q: Which outcome does the source give for C1CCC(C2CCCCC2)CC1 here?
A: inactive

Q: Which outcome does the source give for CCOC(=O)Cc1ccccc1 here?
A: inactive

Q: C#CCOC(=O)/C=C(C)/C=C/CC(C)CCCC(C)C (stereo not given) was tested. Which outcome did it give?
A: inactive

Q: c1ccc2c(c1)Oc1ccccc1O2 was tested. Which outcome did it give?
A: inactive

Q: CCOP(=O)(OCC)OC(=CCl)c1ccc(Cl)cc1Cl was tested. Which outcome did it give?
A: inactive

Q: Which outcome does the source give for CCCCC(CC)COC(=O)Cl (stereo not given) here?
A: inactive

Q: For O=S1OC[C@@H]2[C@H](CO1)[C@]1(Cl)C(Cl)=C(Cl)[C@@]2(Cl)C1(Cl)Cl (stereo not given in full), which outcome is on record?
A: inactive

Q: For CC(C)(COCC1CO1)COCC1CO1 (stereo not given), which outcome is on record?
A: inactive

Q: For CC(c1ccccc1)(c1ccc(O)cc1)c1ccc(O)cc1, which outcome is on record?
A: inactive

Q: For CCNc1nc(NCC)nc(SC)n1, which outcome is on record?
A: inactive

Q: How did the outcome turn out when FC(F)OCC(F)(F)C(F)(F)F was run?
A: inactive

Q: For O=C=Nc1ccc(Cl)cc1, which outcome is on record?
A: inactive

Q: O=C(N[C@H]1CN2CCC1CC2)c1ccc2c(c1)OCCO2 was tested. Which outcome did it give?
A: inactive

Q: Which outcome does the source give for COCC(=O)N(c1c(C)cccc1C)[C@H](C)C(=O)OC here?
A: inactive

Q: With O=C(O)C1(c2ccc3c(c2)OC[C@H](Cc2ccc(-c4ccccc4)cc2)[C@H]3O)CCCC1 as the molecule, how does the outcome read?
A: inactive

Q: For O=C(Cl)OCCOCCOC(=O)Cl, which outcome is on record?
A: inactive

Q: Which outcome does the source give for C1CN2CCN1CC2 here?
A: inactive

Q: Which outcome does the source give for CCCCOP(=O)(CCCC)OCCCC here?
A: inactive

Q: BrCCCCBr was tested. Which outcome did it give?
A: inactive

Q: For COCCl, which outcome is on record?
A: inactive

Q: CN(C1CCCCC1)C1CCCCC1 was tested. Which outcome did it give?
A: inactive

Q: Which outcome does the source give for O=C1c2ccccc2C(=O)C1C(=O)C(c1ccccc1)c1ccc(Cl)cc1 (stereo not given) here?
A: inactive
